# Several values for one entry are separate records, joined by “and”; a condition that tells them apart may be missing. Equal entries are not always repeated. The source holds several records for some structures; these can differ, active in one and inactive in another. Activity calls are given as the source filed them. The calls were made as follows: active = hit-call score of the fitted dose curve at least 0.9, where 1 is the maximum; inactive = score below 0.9.
# Columns and labels:
# [1] = IUF_NPC2c_oligodendrocyte_migration_120hr: Leibniz Research Institute for Environmental Medicine (IUF) 120-hour Neural Progenitor Cell Migration Assay for Oligodendrocyte Migration (NPC2c) (AID 2284297);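 also: O4-positive oligodendrocyte migration distance divided by radial glia migration distance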
# Outline: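 Human fetal neural progenitor spheres (0.3 mm) are plated on poly-D-lysine/laminin in N2 differentiation medium and exposed for 120 h, with half-medium renewal at day 3. Oligodendrocyte (O4+) migration distance comes from ICC imaging, normalised to radial glia migration.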
# [2] = read-out: Interleukin-8 (IL8), CXCL8 (gene 3576); test: BSK_BE3C_IL8: BioMAP Diversity Plus: BE3C Assay for Interleukin-8 (IL8) Biomarker Activity (AID 2284280); conditions: primary human bronchial epithelial cells
# Outline: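 IL-8 signal gain, normalised to DMSO vehicle, was scored after a 24 h chemical exposure of primary human bronchial epithelial cells, with detection by ELISA.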
# [3] = read-out: Epidermal growth factor receptor (EGFR), EGFR (gene 1956); test: BSK_BE3C_EGFR: BioMAP Diversity Plus: BE3C Assay for Epidermal growth factor receptor (EGFR) Biomarker Activity (AID 2284281); conditions: primary human bronchial epithelial cells
# Outline: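 Compound is added to human bronchial epithelial cells, cells incubate 24 h, then EGFR is detected by ELISA. Values reflect positive-direction fitting relative to DMSO.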
# [4] = read-out: KRT18 (gene 3875); test: BSK_BE3C_Keratin818: BioMAP Diversity Plus: BE3C Assay for Keratin 818 Biomarker Activity (AID 2284282); conditions: primary human bronchial epithelial cells
# Method: BSK_BE3C is a cell-based, multiplexed-readout assay that uses bronchial epithelial cell, a human lung primary cell, with measurements taken at 24 hours after chemical dosing in a 96-well plate.BSK_BE3C_Keratin818 is an assay component measured in the BSK_BE3C assay. It measures Keratin 8/18 antibody related to regulation of gene expression using ELISA technology.Data from the assay component BSK_BE3C_Keratin818 was analyzed at the endpoint, BSK_BE3C_Keratin818, in the positive analysis fitting direction relative to DMSO as the negative control and baseline of activity. Using a type of binding reporter, gain or loss-of-signal activity can be used to understand protein changes. To generalize the intended target to other relatable targets, this assay endpoint is annotated to the 'cell adhesion molecules' intended target family, where the subfamily is 'keratin'.
# The levels of cell surface (or secreted, indicated by the prefix "s") biomarker endpoints were measured by ELISA. Overt cytotoxicity to cells in confluent adherent cultures (all systems other than the BT system) was assessed by measuring total protein levels using sulforhodamine B (SRB) staining in parallel cultures at the time of biomarker measurements, indicated as SRB endpoints. For proliferation assays for adherent cell types, individual cell types are cultured at sub-confluence and relative cell numbers quantified by SRB staining at time points optimized for each system (48 h: 3C and CASM3C systems; 72 h: BT and HDF3CGF systems; 96 h: SAg system). SRB was performed by staining cells with 0.1% SRB after fixation with 10% TCA and reading wells at 560 nm.Viability and proliferation of PBMC (T cells) was quantified by Alamar Blue reduction for the SAg and BT systems. For PBMC viability (referred to as PBMC Cytotoxicity within the assay endpoint names), cells were plated (75,000/well in a 96-well plate) and then chemical samples added for 1 h before addition of activators, SEB and TSST-1 (20 ng/mL final concentration each). Cells were incubated for 90 h. Then, Alamar Blue (20 uL/well) (Invitrogen, Cat DAL1100) was added for 6 h, and the plates were read with a fluorescence microplate reader at 546/580 nm (excitation/emission). For PBMC proliferation, cells were plated and activated as above but incubated for only 16 h prior to addition of Alamar Blue. Plates were read after 6 h.
# [5] = read-out: Matrix Metallopeptidase 9 (MMP9), MMP9 (gene 4318); test: BSK_BE3C_MMP9: BioMAP Diversity Plus: BE3C Assay for Matrix Metallopeptidase 9 (MMP9) Biomarker Activity (AID 2284283); conditions: primary human bronchial epithelial cells
# Outline: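 Human primary bronchial epithelial cells exposed 24 h to compound. MMP9 quantified by ELISA. SRB total-protein staining of parallel cultures assesses cytotoxicity. Positive-direction fit relative to DMSO.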
# [6] = read-out: Plasminogen activator inhibitor-1 (PAI1), SERPINE1 (gene 5054); test: BSK_CASM3C_PAI1: BioMAP Diversity Plus: CASM3C Assay for Plasminogen activator inhibitor-1 (PAI1) Biomarker Activity (AID 2284284); conditions: primary human coronary artery smooth muscle cells;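 also: PAI-1 protein level measured by ELISA 24 h after dosing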
# [7] = read-out: Monocyte Chemoattractant Protein-1 (MCP1), CCL2 (gene 6347); test: BSK_hDFCGF_MCP1: BioMAP Diversity Plus: hDFCGF Assay for Monocyte Chemoattractant Protein-1 (MCP1) Biomarker Activity (AID 2284285); conditions: primary human foreskin fibroblasts
# Outline: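 Human foreskin fibroblasts (hDFCGF system) were exposed to compound and secreted MCP-1 was measured by ELISA after 24 hours. Activity was fitted relative to DMSO. Cytotoxicity was checked by SRB total-protein staining in parallel cultures.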
# [8] = read-out: Intercellular Adhesion Molecule 1 (ICAM1), ICAM1 (gene 3383); test: BSK_hDFCGF_ICAM1: BioMAP Diversity Plus: hDFCGF Assay for Intercellular Adhesion Molecule 1 (ICAM1) Biomarker Activity (AID 2284287); conditions: primary human foreskin fibroblasts
# Outline: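 Primary human foreskin fibroblasts (hDFCGF system) dosed with chemical; ICAM-1 quantified by ELISA at 24 h relative to DMSO. Parallel SRB total-protein staining to assess overt cytotoxicity.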
# [9] = read-out: TIMP metallopeptidase inhibitor 2 (TIMP2), TIMP2 (gene 7077); test: BSK_hDFCGF_TIMP2: BioMAP Diversity Plus: hDFCGF Assay for TIMP metallopeptidase inhibitor 2 (TIMP2) Biomarker Activity (AID 2284289); conditions: primary human foreskin fibroblasts
# Outline: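 Primary human foreskin fibroblasts in the hDFCGF system, dosed for 24 h; TIMP-2 level measured by ELISA, fitted in the positive direction against DMSO; cytotoxicity checked in parallel by sulforhodamine B total protein staining.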
# [10] = read-out: Thrombomodulin, THBD (gene 7056); test: BSK_LPS_Thrombomodulin: BioMAP Diversity Plus: LPS Assay for Thrombomodulin Biomarker Activity (AID 2284296); conditions: primary human HUVEC with PBMC
# Outline: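 Human umbilical vein endothelial cells co-cultured with PBMC and stimulated with LPS; cell-surface thrombomodulin measured by ELISA 24 hours after compound. Gain or loss versus DMSO; cytotoxicity checked by SRB staining in parallel cultures.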
smiles,measurement,setting,value
COCCOCCOCCO,outcome,[1],inactive
CN(C)CCOC(C)(c1ccccc1)c1ccccn1 (stereo unspecified),outcome,[1],inactive
CC(CN=Cc1ccccc1O)N=Cc1ccccc1O (stereo unspecified),outcome,[2],inactive
same,outcome,[3],inactive
same,outcome,[4],inactive
same,outcome,[5],inactive
same,outcome,[6],inactive
same,outcome,[7],inactive
same,outcome,[8],inactive
same,outcome,[9],inactive
same,outcome,[10],inactive
C=CC(C)(O)CCC=C(C)C (stereo unspecified),outcome,[2],inactive
same,outcome,[3],inactive
same,outcome,[4],inactive
same,outcome,[5],inactive
same,outcome,[6],inactive
same,outcome,[7],inactive
same,outcome,[8],inactive
same,outcome,[9],inactive
same,outcome,[10],inactive
CC1(C)CCC[C@]2(C)[C@H]3CCO[C@]3(C)CC[C@@H]12,AC50,[2],27 µM (active)
same,outcome,[2],inactive
same,AC50,[3],33.1 µM (active)
same,outcome,[3],inactive
same,AC50,[4],30.8 µM (active)
same,outcome,[4],inactive
same,AC50,[5],31.6 µM (active)
same,outcome,[5],inactive
same,outcome,[6],inactive
same,AC50,[7],30.6 µM (active) and 30.5 µM (active)
same,AC50,[8],37.5 µM (active) and 37.8 µM (active)
same,AC50,[9],36.4 µM (active) and 37.9 µM (active)
same,outcome,[10],inactive
COCCc1ccc(OCC(O)CNC(C)C)cc1 (stereo unspecified),outcome,[1],inactive
O=CN1CCOCC1,outcome,[2],inactive
same,outcome,[3],inactive
same,outcome,[4],inactive
same,outcome,[5],inactive
same,outcome,[6],inactive
same,outcome,[7],inactive
same,outcome,[8],inactive
same,outcome,[9],inactive
same,outcome,[10],inactive
CCOC(=O)C(C#N)=C(c1ccccc1)c1ccccc1,outcome,[2],inactive
same,outcome,[3],inactive
same,outcome,[4],inactive
same,outcome,[5],inactive
same,outcome,[6],inactive
same,outcome,[7],inactive
same,outcome,[8],inactive
same,outcome,[9],inactive
same,outcome,[10],inactive
Oc1c(Cl)cc(Cl)c(Cl)c1Cc1c(O)c(Cl)cc(Cl)c1Cl,AC50,[1],0.124 µM (active)
O=C(Nc1ccc2c(O)c(N=Nc3ccc(N=Nc4ccc(S(=O)(=O)O)cc4)cc3)c(S(=O)(=O)O)cc2c1)c1ccccc1,outcome,[2],inactive
same,outcome,[3],inactive
same,outcome,[4],inactive
same,outcome,[5],inactive
same,outcome,[6],inactive
same,outcome,[7],inactive
same,outcome,[8],inactive
same,outcome,[9],inactive
same,outcome,[10],inactive
CCCCCCC(CO)CCCC (stereo unspecified),outcome,[2],inactive
same,outcome,[3],inactive
same,outcome,[4],inactive
same,outcome,[5],inactive
same,outcome,[6],inactive
same,AC50,[7],30.9 µM (active) and 35 µM (active)
same,AC50,[8],35.6 µM (active) and 34.7 µM (active)
same,AC50,[9],30.6 µM (active) and 37.3 µM (active)
same,outcome,[10],inactive

# Reference: PubChem BioAssay (EPA / NIEHS)
